Experimental data: PubChem BioAssay (NCI)
Compounds without any hit were thinned out: in the full panel of roughly 83,000, 20% have a hit.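 Method: cells in 96-well plates; compound added at one concentration; 48 h incubation; percent growth measured; values under 10 scored active.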 Calls of active or inactive are those of the source.

The molecules below were run on HL-60(TB) leukemia (assay: NCI-60 one-dose screen, 48 h (100 = growth as untreated, 0 = no growth, -100 = all killed)). Conditions: 10 µM unless noted.

SMILES | growth
CCOC(=O)c1c(NC(=O)c2ccc(C(C)(C)C)cc2)sc2cc(OCCN3CCCCC3)ccc12 | 27.1% (inactive)
COC(=O)/C=C/c1c(C2(C)NC(=O)c3ccccc3N2)c(=O)oc2ccc(Cl)cc12 (stereo unspecified) | 109% (inactive)
COC1=C(c2ccccc2)C(=O)C(OC)=C(c2ccccc2)C1=O | 5.79% (active)
O=C(O)c1ccc(-n2cc(CNc3cc(F)c(F)c(F)c3)c(-c3cccc(F)c3)n2)cc1 | 108% (inactive)
Cc1cccc(/C=C/C(=O)Nc2ncc(Cc3cccc(C)c3)s2)c1 | 0.463% (active)
CN(C)c1ccc(/C=N/Nc2nc(N/N=C/c3ccc(N(C)C)cc3)nc(N3CCOCC3)n2)cc1 | 96.7% (inactive)
